# Test results taken from PubChem BioAssay.
# Experiment: compound effects on hepatocellular carcinoma cell viability – HepG2, calcein-AM fluorescence, 48 h, basal, profiling panel (AID 1164); also: test concentration not given here
# Details: higher = more signal
row,SMILES,z-score
1,Cc1cc(C)c(C(O)C2C=CC3C(=O)N(c4ccccc4)C(=O)C3N2Nc2ccccc2)c(C)c1 (configuration not stated),1.37
2,O=C1O[C@H](c2ccccc2)[C@H](c2ccccc2)N2[C@H]1[C@@H](C(=O)N1CCN(c3ncccn3)CC1)[C@]1(C(=O)Nc3ccc(C#CCCO)cc31)[C@H]2c1ccc(OCCO)cc1,-0.53
3,O=C1CSC(c2cccc([N+](=O)[O-])c2)N1c1ccccc1 (configuration not stated),1.71
4,COC(=O)C(CC#Cc1ccc2c(c1)[C@]1(C(=O)N2)[C@H](c2ccc(O)cc2)N2[C@H](c3ccccc3)[C@H](c3ccccc3)OC(=O)[C@H]2[C@@H]1C(=O)O)C(=O)OC,0.0171
5,COCCCNC(=O)[C@@]1(Cc2ccccc2I)c2ccccc2C(=O)N(Cc2ccccc2Cl)[C@H]1c1ccc(CO)cc1,0.9
6,COC(=O)[C@]1(Cc2ccccc2CN=[N+]=[N-])N=C(c2ccc(OCCCO)cc2)O[C@@H]1c1ccccc1,-4.37
7,CN(C)CCCCCCNC(=O)[C@@H]1C[C@@H]2C(=O)NCC(=O)N2[C@@H]1c1ccc(O)cc1,-0.963
8,COC(=O)c1ccc(OC)c(/C=C\CC(CCc2ccccc2)OC(=O)c2ccncc2)c1 (configuration not stated),-0.457
9,CCOC(=O)C[C@H]1[C@H](OC(=O)Cc2ccc3c(c2)OCO3)[C@@H](NC(=O)c2ccccc2)c2cc(OCCCO)ccc2N1C(=O)c1ccc2ccccc2n1,1.8
10,CCCNC(=O)[C@@]1(Sc2ccc(C)cc2)CC(=O)N(Cc2ccccc2)[C@@H]1c1ccc(CO)cc1I,0.0653
11,CC1(C)[C@@H]2CC(C(O)C3C=CC4C(=O)N(c5ccccc5)C(=O)C4N3Nc3ccccc3F)=C[C@@H]1C2 (some centres not stated),-0.0679
12,COc1ccc(C#Cc2ccc3c(c2)[C@]2(C(=O)N3)[C@H](C(N)=O)[C@H]3C(=O)O[C@H](c4ccccc4)[C@H](c4ccccc4)N3[C@@H]2c2ccc(O)cc2)cc1,-4.5
13,COc1ccc([Si](C)(C)[C@@H]2[C@@H](CCO)O[C@]3(C(=O)N(Cc4ccc(N5C(=O)c6ccccc6Oc6ccccc65)cc4)c4ccccc43)[C@H]2C)cc1,-3.56
14,NC(=O)NCC#Cc1ccc2c(c1)[C@]1(C(=O)N2)[C@H](c2ccc(O)cc2)N2[C@H](c3ccccc3)[C@H](c3ccccc3)OC(=O)[C@H]2[C@@H]1C(=O)NC[C@H](O)c1ccccc1,-0.0875
15,CO[C@H]1O[C@H](CO)[C@@H](OC(=O)c2ccc(Br)cc2)[C@@H]2OC(=O)[C@H](Cc3cccc(Br)c3)C/C=C/C[C@@H](Cc3cccc(Br)c3)C(=O)O[C@@H]12,-0.542
16,CO[C@H]1O[C@H](CO)[C@@H](OC(=O)Nc2cccc(F)c2)[C@H](OC(=O)Nc2ccc3c(c2)OCO3)[C@H]1OC(=O)Nc1ccc2c(c1)OCO2,-1.86
17,CC(C)C[C@H]1NC(=O)[C@H](C)NC(=O)[C@@]23C(=O)N[C@@H](Cc4ccccc4)C2[C@H](C)[C@@]2(C)O[C@H]2C3/C=C/C/C=C\CNC1=O (some centres not stated),-0.17
18,Cc1ccc(C(C)CC(O)C2C=CC3C(=O)N(Cc4ccccc4)C(=O)C3N2n2cnnc2)o1 (configuration not stated),-0.705
19,COCCCNC(=O)[C@@]1(Cc2ccccc2)COC(c2ccc(OCCCO)cc2)=N1,1.02
20,O=C1c2ccccc2[C@](Cc2ccccc2I)(C(=O)NC2CC2)[C@H](c2ccc(CO)cc2)N1Cc1ccccc1Cl,-0.0887
21,CCOC(=O)C[C@H]1[C@H](OC(=O)Cc2ccc3c(c2)OCO3)[C@@H](NC(=O)c2ccccc2)c2cc(OCCCO)ccc2N1C(=O)c1ccccc1,1.52
22,CCOC(=O)C1=CC[C@@H](c2ccc(N(CC)CC)cc2)N(S(=O)(=O)c2ccc(C)cc2)[C@H]1c1ccc([N+](=O)[O-])cc1,0.203
23,COC(=O)C(CC#Cc1ccc2c(c1)[C@]1(C(=O)N2)[C@H](C(=O)N2CCc3cc(OC)c(OC)cc3C2)[C@H]2C(=O)O[C@H](c3ccccc3)[C@H](c3ccccc3)N2[C@@H]1c1ccc(OCCO)cc1)C(=O)OC,1.63
24,CC(C)N1C(=O)c2ccccc2[C@](C)(C(=O)O)[C@@H]1c1ccc(CO)cc1,-0.876
25,C=CCC(OC(C)=O)[C@@H]1[C@@H](N(Cc2ccc(-c3ccccc3)cc2)C(=O)c2cccc3ccccc23)c2cc(OCCCO)ccc2N1C(=O)c1ccc2ccccc2n1 (some centres not stated),0.833
26,[N-]=[N+]=Nc1ccccc1[C@H]1OC(c2ccc(OCCCO)cc2)=N[C@@]1(Cc1ccccc1)C(=O)NCc1ccccc1,-1.07
27,COCCCNC(=O)[C@]1(CCS(=O)(=O)c2ccccc2)N=C(c2ccc(OCCCO)cc2)O[C@@H]1c1ccccc1,0.9
